# The supplement of paper PMC8975748
# Where a name gives a salt, the structure may show the parent alone.
# System: Saccharomyces cerevisiae BY4741 SeMeCo community
# Assay: z-score of subpopulation abundance vs DMSO median, subpopulation auxotrophic for LUM; higher = larger share of this subpopulation than in DMSO controls
# Conditions: 10 µM; 24 h; SM minimal medium; subpopulation (auxotrophy): LUM
# Description: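 Fluorescent four-plasmid SeMeCo (self-establishing metabolically cooperating S. cerevisiae BY4741 community; plasmids pH-mRuby2, pL-mWasabi, pU-eCFP, pM-TagRFP657) was grown 24 h in minimal SM medium with each Selleck FDA-approved drug at 10 µM in 384-well plates. Cells were fixed and imaged by high-content confocal microscopy. For each auxotrophic subpopulation (and the prototroph), a z-score gives the deviation from the DMSO vehicle-control population median.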
row,Structure (SMILES),z-score of subpopulation abundance
1,CN1[C@@H]2CC[C@H]1C[C@@H](OC(=O)[C@H](CO)c1ccccc1)C2 [Hyoscyamine],-0.43
2,COc1ccc2c3c([nH]c2c1)C(C)=NCC3 [Harmaline],-4.96
3,C[N+]12CCC(CC1)C(OC(=O)C(O)(c1ccccc1)c1ccccc1)C2 (centres undefined) [Clidinium Bromide],-0.9
4,CCN(C)C(=O)Oc1cccc([C@H](C)N(C)C)c1 [Rivastigmine Tartrate],-0.01
5,C[C@@H]1O[C@@H](O[C@H]2C[C@@H](O)[C@]3(CO)[C@H]4[C@H](O)C[C@]5(C)[C@@H](C6=CC(=O)OC6)CC[C@]5(O)[C@@H]4CC[C@]3(O)C2)[C@H](O)[C@H](O)[C@H]1O [Ouabain],-0.83
6,CN(C)C(=O)Oc1cccc([N+](C)(C)C)c1 [Neostigmine Bromide],0.02
7,O=c1[nH]c2ccccc2n1CCCN1CCC(n2c(=O)[nH]c3cc(Cl)ccc32)CC1 [Domperidone],-0.33
8,O=C(O[C@H]1C[N+]2(CCCOc3ccccc3)CCC1CC2)C(O)(c1cccs1)c1cccs1 [Aclidinium Bromide],-0.16
9,Nc1ccncc1 [4-Aminopyridine],0.34
10,C[C@H]1O[C@H](O[C@H]2[C@H](O)[C@@H](O)[C@@H](O)[C@H](O)[C@@H]2O)[C@@H](N)C[C@@H]1NC(=N)C(=O)O [Kasugamycin hydrochloride],0.34
11,CN1[C@@H]2C[C@@H](OC(=O)[C@H](CO)c3ccccc3)C[C@H]1[C@@H]1O[C@@H]12 [Scopolamine HBr],-0.9
12,CN(C)[C@@H]1C(=O)C(C(N)=O)=C(O)[C@@]2(O)C(=O)C3=C(O)c4c(O)cccc4[C@@](C)(O)[C@H]3C[C@@H]12 [Tetracycline HCl],-0.52
13,CN1C(=O)COc2c(C(=O)NC3CN4CCC3CC4)cc(Cl)cc21 (centres undefined) [Azasetron HCl],-0.38
14,CN(C)[C@@H]1C(=O)C(C(N)=O)=C(O)[C@@]2(O)C(=O)C3=C(O)c4c(O)ccc(Cl)c4[C@@](C)(O)[C@H]3C[C@@H]12 [Chlortetracycline HCl],-0.67
15,C=CN1CCCC1=O.II [Povidone iodine],0.83
16,CN(C)C(=O)Oc1ccc[n+](C)c1 [Pyridostigmine Bromide],-0.35
17,CC[C@H]1CN2CC[C@]3(C(=O)Nc4ccccc43)[C@@H]2C[C@@H]1/C(=C\OC)C(=O)OC [Rhynchophylline],-0.36

row,Structure (SMILES),z-score of subpopulation abundance
1,CCOC(=O)Nc1ccc(NCc2ccc(F)cc2)cc1N [Retigabine 2HCl],-0.01
2,Cc1cc(O)ccc1Cl [Chlorocresol],-0.61
3,COC(=O)C1=CCCN(C)C1 [Arecoline HBr],0.07
4,Oc1cccc2cccnc12 [8-Hydroxyquinoline],-0.89
5,CN1[C@@H]2CC[C@H]1C[C@@H](OC(=O)C(CO)c1ccccc1)C2 (some centres undefined) [Atropine sulfate monohydrate],0.28
6,CN[C@@H]1[C@@H](O)[C@@H](O[C@@H]2[C@@H](O)[C@H](O[C@H]3O[C@H](CN)CC[C@H]3N)[C@@H](N)C[C@H]2N)OC[C@]1(C)O.CN[C@@H]1[C@@H](O)[C@@H](O[C@@H]2[C@@H](O)[C@H](O[C@H]3O[C@H]([C@@H](C)N)CC[C@H]3N)[C@@H](N)C[C@H]2N)OC[C@]1(C)O.CN[C@@H]1[C@@H](O)[C@@H](O[C@@H]2[C@@H](O)[C@H](O[C@H]3O[C@H]([C@@H](C)NC)CC[C@H]3N)[C@@H](N)C[C@H]2N)OC[C@]1(C)O [Gentamicin Sulfate],-0.47
7,CC(C)=CCOc1c2occc2cc2ccc(=O)oc12 [Imperatorin],0.74
8,C[C@@H]1CC[C@H]2[C@@H](C)C(=O)O[C@@H]3O[C@@]4(C)CC[C@@H]1[C@]32OO4 [Artemisinin],-0.97
9,O=[N+]([O-])C(Br)(CO)CO [Bronopol],-0.07
10,O=C(O[C@H]1C[C@H]2CC[C@@H](C1)[N+]21CCCC1)C(O)(c1ccccc1)c1ccccc1 [Trospium chloride],-0.13
11,CC(=O)O[C@H]1C[C@@H]2CC[C@@H]3[C@H](CC[C@@]4(C)[C@H]3C[C@H]([N+]3(C)CCCCC3)[C@@H]4OC(C)=O)[C@@]2(C)C[C@@H]1[N+]1(C)CCCCC1 [Pancuronium dibromide],-0.96
12,CCCN1C[C@H](CSC)C[C@@H]2c3cccc4[nH]cc(c34)C[C@H]21 [Pergolide Mesylate],-0.65
13,CCN1CC2(OC(=O)c3ccccc3NC(C)=O)CCC(OC)C34C1C(CC23)C1(O)CC(OC)C2CC4C1(O)C2OC (centres undefined) [Lappaconitine],0.98
14,COc1ccc2[nH]cc(CCN)c2c1 [5-Methoxytryptamine],0.78
15,C=C[C@H]1CN2CC[C@H]1C[C@H]2[C@H](O)c1ccnc2ccccc12 [Cinchonidine],0.19
16,C[CH2][Hg][S]c1ccccc1C(=O)[O-].[Na+] [Thimerosal],21
17,CCCCCCCCCCCCCCCC[n+]1ccccc1 [Cetylpyridinium Chloride],7.62
